USP1 inh: Inhibitors of USP1/UAF1: Primary Screen. Ubiquitin carboxyl-terminal hydrolase 1 (Homo sapiens), O94782. recombinant USP1/UAF1, Ub-Rhodamine cleavage fluorescence. Potency, µM (doses to about 57.1 µM), without a hit: at the highest dose activity change, negative = inhibition, most hits filed as inhibitors. 390,000 tested, 0.23% active; further: potency means the concentration at half of the fitted maximal effect; nearly all actives have a fitted effect of over 60% in size
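USP1/UAF1 complex (1 nM) preincubated 15 min at room temperature with compound, then Ub-Rho substrate (150 nM final) added. Kinetic fluorescence at 480/540 nm over 6 reads at 60 s intervals; 50 mM HEPES pH 7.8, 0.5 mM EDTA, 0.1 mg/ml BSA, 1 mM TCEP, 0.01% Tween-20.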
Tau fluor cs: Counterscreen qHTS for Inhibitors of Tau Fibril Formation, Fluorescence Polarization | 280,000 tested, 0.93% active | tau K18 P301L Alexa594 fluorescence, heparin fibrillization | Potency, µM (doses to about 57.7 µM), inactives show top-dose activity change, negative = decrease; further: potency means the concentration at half of the fitted maximal effect; nearly all actives have a fitted effect of over 55% in size
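Human K18 P301L tau (15 uM unlabeled plus 0.24 uM Alexa 594-labeled, final) in 100 mM sodium acetate pH 7 was mixed with compound and 20 uM heparin and incubated 6 hr at 37 C.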
FBPA coupling cs: qHTS Assay for Inhibitors of Fructose-1,6-bisphosphate Aldolase from Giardia Lamblia: Coupling assay counterscreen | coupling enzyme system counterscreen, AmpLite Red fluorescence | 290,000 tested, 0.67% active | AID 2472, 2010 | activity change, negative = inhibition, % at 58.2 µM, hits read low; in the data active means activity change below about -30%
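Final compound at 57.5 uM, incubated 10 min at RT with coupling enzyme reagent (glyceraldehyde-3-phosphate), then 20 min with substrate and AmpLite Red detection. Fluorescence read at 525/598 nm; tests interference with the coupling assay, not aldolase inhibition.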
Tau fibril ThT: qHTS for Inhibitors of Tau Fibril Formation, Thioflavin T Binding; Microtubule-associated protein tau (Homo sapiens), P10636; Potency, µM (highest dose often 57.4 µM), for the others: at the top dose activity, negative = inhibition, most hits filed as inhibitors; AID 1460, 2008; recombinant tau K18 P301L, heparin-induced fibrillization, ThT fluorescence; 270,000 tested, 2.1% active; further: potency means the concentration at half of the fitted maximal effect; nearly all actives have a fitted effect of over 55% in size
Target sequence (P10636 561-689 P618L limits assumed): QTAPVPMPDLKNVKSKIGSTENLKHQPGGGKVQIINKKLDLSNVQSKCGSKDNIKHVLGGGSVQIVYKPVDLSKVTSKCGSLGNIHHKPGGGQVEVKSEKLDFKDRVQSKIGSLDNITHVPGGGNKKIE
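Using a mix of unlabeled (15 uM) and Alexa 594-labeled (0.24 uM) tau K18 P301L, heparin-triggered fibrillization over 6 hr at 37 C was scored by ThT fluorescence.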
Tau fibril FP: qHTS for Inhibitors of Tau Fibril Formation, Fluorescence Polarization; K18 P301L tau heparin fibrillization, Alexa594 FP, 6 h; 280,000 tested, 0.39% active; Potency, µM (top dose mostly 57.7 µM), for inactives: at the top dose activity, negative = inhibition, usual class: inhibitors; further: potency means the concentration at half of the fitted maximal effect; nearly all actives have a fitted effect of over 55% in size
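Heparin (20 uM) drove fibril formation of recombinant tau K18 P301L, 15 uM unlabeled with 0.24 uM Alexa 594 label, for 6 hr at 37 C in 100 mM sodium acetate pH 7. Fluorescence polarization (555/632 nm) read 1 hr after 30 uM ThT.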
Starred values were filed as active, the others as inactive; ? = inconclusive; / = no result shown; ! = a repeat was not active; [ ] = another dose, or the depositor's remark. In the library only some 2.3% were active in any assay of this set; here they are far more common. Unless noted, the call rests on the fitted dose curve; in most records, active means well fitted curve in the direction sought with a large enough effect; inconclusive means small, poorly fitted or top-dose-only effect, or another doubt; inactive means no such curve, though single readings can be large; an effect the other way counts as inactive or inconclusive. On the % scale 0 is the no-effect control and ±100 the full control effect.

SMILES | USP1 inh | Tau fluor cs | FBPA coupling cs | Tau fibril ThT | Tau fibril FP
Oc1c(C=Nc2ccccc2Cl)[nH]c2ccccc12 | -28% | ? | -6 | 40µM* | ?
Oc1ccc2ccccc2c1/C=N/Nc1nnc(-c2ncc[nH]2)c2ccccc12 | 9% | 8.9µM*[quencher] | -4 | 4µM* | ?
Cc1ccc(-c2c(C(=O)N/N=C/c3ccoc3)nnn2-c2nonc2N)cc1 | -13% | / | 0 | / | /
O=C(CC1Nc2cccc3cccc(c23)NC1=O)Nc1ccc(F)cc1 (centres undefined) | -19% | 8.9µM*![quencher] | -26 | ? | 7%
c1ccc2c(Nc3ccc(N4CCOCC4)cc3)nc(N3CCOCC3)nc2c1 | -14% | / | 2 | / | /
O=C(NCCCn1ccnc1)c1ccc(NS(=O)(=O)c2cccc([N+](=O)[O-])c2)cc1 | -10% | / | / | / | /
CCCCN1/C(=C/c2ccc3ccccc3[n+]2CC)Sc2ccccc21 | -24% | -1% | 7 | 14µM* | -7%
Cc1ccc2nsnc2c1S(=O)(=O)Nc1cccc2cccnc12 | / | / | -20 | / | /
COc1cc(/C=C2\SC(=N)N(c3ccc4c(c3)OCO4)C2=O)cc(OC)c1O | -23% | ? | 2 | 3.2µM* | -9%
Cc1cc(/C=C2\SC(=S)N(C)C2=O)c(C)n1-c1cccc(O)c1 | -24% | 10µM*[quencher] | -4 | 7.9µM* | -11%
O=C(N/N=C/c1cc(Br)c(Br)o1)c1cccnc1 | ? | -17% | -55* | ? | -11%
NC(C(=O)O)c1cccc(O)c1 (centres undefined) | / | -3% | / | 10% | -1%
CNC(=O)Oc1ccc2c(c1)[C@@]1(C)CCN(C)C1N2C (some centres undefined) | / | -8% | -36*! | -7% | -3%
COc1ccc(CC(N)C(=O)N[C@H]2[C@@H](O)[C@H](n3cnc4c(N(C)C)ncnc43)O[C@@H]2CO)cc1 (some centres undefined) | / | -3% | 0 | -5% | 7%
COc1ccc(Nc2nc3ccc(C)cc3nc2-n2nc(C)cc2C)cc1Cl | -27% | 14µM*[quencher] | / | -10% | ?
CCC(NC(C)C)C(O)c1ccc(O)c(O)c1 (centres undefined) | ? | ? | -53* | ? | -11%
O=C(NCCCn1ccnc1)c1noc2c1CCCC2 | 10% | 2% | 1 | 3% | -6%
CC1CCN(c2cc3c(cc2F)c(=O)c(S(=O)(=O)c2cccc(Cl)c2)cn3Cc2ccccc2)CC1 | ? | -9% | / | -3% | -9%
O=[N+]([O-])c1ccc(NC(=S)NCCc2ccc(Cl)cc2)cc1 | ? | 7.9µM*[quencher] | -6 | ? | 13µM*
O=C1CCCC2=C1C1(O)C(=O)c3ccccc3C1(O)O2 (centres undefined) | -22% | -15% | -6 | 3.5µM* | ?
CCOC(=O)N1CCC2(CC1)OC(=O)C(C)=C2C(=O)NCc1ccc(C)cc1 | 6% | -1% | / | 2% | 2%
O=C(NNc1nc2c(F)cccc2s1)c1cc(=O)c2ccccc2o1 | ? | ? | -8 | 5µM* | -9%
Cc1cccnc1NC(=S)NC(=O)/C=C/c1ccco1 | -21% | -27% | 0 | 28µM* | ?
COC(=O)Cn1cc(/C=N/NC(=O)c2ccc(C#N)cc2F)c2ccccc21 | -7% | -10% | 2 | -13% | 4%
COc1ccc(Cn2c(=O)c3cccnc3n(CC(=O)Nc3c(C)cc(C)cc3C)c2=O)cc1 | ? | -3% | / | 6% | -7%
SMILES | USP1 inh | Tau fluor cs | FBPA coupling cs | Tau fibril ThT | Tau fibril FP
CN(C)c1ccc(/C=C2\SC(=O)N(CC(O)Cn3c4ccccc4c4ccccc43)C2=O)cc1 (centres undefined) | 13µM* | -29% | 3 | -11% | ?
O=C(Nc1sc2c(c1C(=O)O)CCCCC2)c1ccccc1 | -23% | 8% | -38* | 11% | -3%
COc1cc(OC)cc(C(=O)Nc2nc(-c3nnn(-c4ccc(F)c(Cl)c4)c3C)ns2)c1 | 5% | -15% | / | -6% | ?
CCc1ccc2oc(-c3cc(NC(=O)c4cccnc4)cc(C)c3O)nc2c1 | -17% | ? | / | -14% | ?
COc1ccccc1CNc1ccc(C(=O)O)cc1 | -19% | 3% | 6 | -3% | 11%
COc1ccccc1NC(=O)CCN1CCCCC1 | 0% | 3% | / | 8% | -6%
O=C1N/C(=N\N=C\c2ccco2)SC1Cc1ccccc1[N+](=O)[O-] (centres undefined) | 1% | ? | 2 | 7.1µM* | ?
Cc1ccc(NC(=S)NC2CCCC2)cc1C | -22% | -9% | 1 | -7% | 14%
COc1ccccc1CNC(=O)c1cc2cccc3c2n1CC(C)S3 (centres undefined) | -35% | -22% | / | 0% | 0%
CC(C)(C)c1ccc(C(=O)NCC(c2cccnc2)N2CCc3ccccc3C2)cc1 (centres undefined) | 3% | ? | / | ? | 6%
Cc1cc([N+](=O)[O-])cc(/C=N/n2c(C)nc3ccccc3c2=O)c1O | ? | -14% | 6 | ? | 12%
COc1cc(/C=C2/SC(=O)NC2=O)ccc1OC(=O)c1ccco1 | -6% | / | -5 | / | /
CC(=O)N(/N=C1\Sc2ccccc2C1=O)c1ccc(C)cc1C | -12% | -21% | 1 | ? | 5%
S=C(NCc1cccnc1)Nc1ccc(Oc2ccc(Cl)cc2)cc1 | 4% | 13µM*[quencher] | 0 | -19% | ?
O=C(Oc1ccc(Cl)cc1)c1ccc(N2CCOCC2)c([N+](=O)[O-])c1 | -9% | ? | 1 | ? | 2%
COc1cc(/C=C2\SC(=O)N(CC(=O)Nc3cccc(C)c3)C2=O)cc([N+](=O)[O-])c1O | -26% | ? | 1 | 13µM* | -2%
